This is an account of results in PubChem BioAssay (Tox21).

Inconclusive results are not listed. Where a call stands in place of a potency, no number is given. Where a structure was tested more than once in an assay, its records may differ in their call. Calls of active or inactive are those of the source. Calls come from the whole dose curve.
Potency is the fitted concentration of half-maximal effect.

The experiment is described as follows: p53 small molecule agonists, cell-based qHTS assay with human liver microsomes: qHTS cell viability counter screen (AID 1963579). Note: nearly all actives have a fitted effect of over 45% in size. To be noted: p53RE-bla HCT-116 viability, ATP luminescence, 16 h, HLM; series mostly up to 66 µM; activity change, negative = cytotoxicity: at the top concentration. The method, boiled down:
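Cells carrying the p53 response-element beta-lactamase reporter are treated for 16 h at 37 C with test compounds in the presence of human liver microsomes and NADPH (both 0.5 mg/mL final); ATP-based CellTiter-Glo luminescence then reports viability.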
On to `O=C1O[C@H]([C@H](O)CO)C(O)=C1O`, for which the “activity change, negative = cytotoxicity” value is 1.29% (inactive).
Consider `COC(=O)c1ccc(O)cc1`, for which the Potency entry was “inactive”.
The same measure, in the same setting: the entry for `S=c1nc[nH]c2nc[nH]c12` is “inactive”.
Same read-out and setting: the figure for `C[C@]12CCC(=O)C=C1CC[C@@H]1[C@@H]2C(=O)C[C@@]2(C)[C@H]1CC[C@]2(O)C(=O)CO` is 408 nM (active) and inactive; for `C/C=C/C(=O)N(CC)c1ccccc1C` it is “inactive”; for `O=c1c(-c2ccc(O)cc2)coc2cc(O)cc(O)c12` it is “inactive”.
Same read-out and setting: as for `CN(N=O)C(=O)N[C@@H]1[C@@H](O)[C@H](O)[C@@H](CO)O[C@@H]1O`, the entry is “inactive”; as for `CCCCC1C(=O)N(c2ccccc2)N(c2ccccc2)C1=O`, “inactive”; as for `CC12CCC(CC1)C(C)(C)O2`, “inactive”.
In the case of `OC[C@@H](O)[C@@H](O)[C@H](O)[C@H](O)CO`, the Potency entry was “inactive”.
With `CCCN(CCC)S(=O)(=O)c1ccc(C(=O)O)cc1`, the Potency entry was “inactive”.
On to `Cc1ncc([N+](=O)[O-])n1CCO`, for which the Potency entry was “inactive”.
The same measure, in the same setting: the entry for `CCCCOC(=O)c1ccc(N)cc1` is “inactive”; for `C#C[C@]1(O)CC[C@H]2[C@@H]3CCC4=CC(=O)CC[C@@H]4[C@H]3CC[C@@]21CC` it is “inactive”; for `c1ccc2c(c1)c1cccc3ccc4cccc2c4c31` it is “inactive”.
`CC1(C)O[C@@H]2C[C@H]3[C@@H]4C[C@H](F)C5=CC(=O)CC[C@]5(C)[C@H]4[C@@H](O)C[C@]3(C)[C@]2(C(=O)CO)O1`: the Potency result was “inactive”.
The same measure, in the same setting: the entry for `CC(C)=CCC/C(C)=C/CO` is “inactive”.
Same read-out and setting: the entry for `CN1C(C(=O)Nc2ccccn2)=C(O)c2ccccc2S1(=O)=O` is “inactive”.
Still for that read-out and setting: as for `Cc1noc(NS(=O)(=O)c2ccc(N)cc2)c1C`, the entry is “inactive”; as for `Cc1cc(=O)n(-c2ccccc2)n1C`, “inactive”.
On to `CC(C)(Oc1ccc(C2CC2(Cl)Cl)cc1)C(=O)O` (stereo not given), for which the Potency result is “inactive”.
For the compound `OC[C@@H](O)[C@@H](O)[C@H](O)[C@@H](O)CO`, the Potency entry is “inactive”.
On the same count and under the same terms, as for `OC(Cn1cncn1)(Cn1cncn1)c1ccc(F)cc1F`, the entry is “inactive”.
Same read-out and setting: the entry for `OCCO` is “inactive”; for `NS(=O)(=O)c1cc2c(cc1Cl)NCNS2(=O)=O` it is “inactive”.
On to `O=C(O)Cc1ccccc1Nc1c(Cl)cccc1Cl`, for which the “activity change, negative = cytotoxicity” value was 8.95% (inactive).
For the compound `CC(C)(C#N)c1cc(Cn2cncn2)cc(C(C)(C)C#N)c1`, the Potency result was “inactive”.
On to `C[C@]12CC[C@@H]3c4ccc(O)cc4CC[C@H]3[C@@H]1C[C@@H](O)[C@@H]2O`, for which the Potency entry was “inactive”.
The same measure, in the same setting: the entry for `CC[C@H](C)C(=O)O[C@H]1C[C@@H](C)C=C2C=C[C@H](C)[C@H](CC[C@@H]3C[C@@H](O)CC(=O)O3)[C@H]21` is “inactive”; for `Cc1nnc(NS(=O)(=O)c2ccc(N)cc2)s1` it is “inactive”; for `NC(=O)c1ccccc1O` it is “inactive”.
Still for that read-out and setting: the entry for `CC(C)Cc1ccc(C(C)C(=O)O)cc1` (stereo not given) is “inactive”; for `CC(C)(Oc1ccc(Cl)cc1)C(=O)O` it is “inactive”.
Same read-out and setting: the entry for `COc1ccccc1OCC(O)CO` (stereo not given) is “inactive”; for `NC(=O)c1cccnc1` it is “inactive”.
As to `CC(=O)[C@@]1(O)CC[C@H]2[C@@H]3C[C@H](C)C4=CC(=O)C=C[C@]4(C)[C@@]3(F)[C@@H](O)C[C@@]21C`, the Potency result is “inactive”.
As for `CC(=O)Nc1nnc(S(N)(=O)=O)s1`, the Potency result is “inactive”.
As to `NNCCc1ccccc1`, the Potency result was “inactive”.
Take `CCOC(N)=O`: the Potency result is “inactive”.
Still for that read-out and setting: as for `CCCCCCc1ccc(O)cc1O`, the entry is “inactive”.
